Experimental data from PubChem BioAssay AID1259251 (The Scripps Research Institute Molecular Screening Center, 2017).
Screen size: about 30,000 compounds; about 580 (1.9%) were called active. Rule as the data show it: active = inhibition above about 43%; inactive = the rest. The list comes from a sample in which actives are over-represented; it also holds similar structures and randomly drawn compounds.

target: Serine/threonine-protein kinase ULK1 (Homo sapiens) (UniProt O75385); test: inhibition of human autophagy kinase ULK1 – biochemical, AlphaScreen, primary screen (AID 1259251); settings: AlphaScreen Atg13 phosphorylation by ULK1, luminescence; at 5.96 µM; active compounds read high;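 also: 0% = median of compound wells and 100% = no enzyme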
Sequence (O75385 whole entry, looked up): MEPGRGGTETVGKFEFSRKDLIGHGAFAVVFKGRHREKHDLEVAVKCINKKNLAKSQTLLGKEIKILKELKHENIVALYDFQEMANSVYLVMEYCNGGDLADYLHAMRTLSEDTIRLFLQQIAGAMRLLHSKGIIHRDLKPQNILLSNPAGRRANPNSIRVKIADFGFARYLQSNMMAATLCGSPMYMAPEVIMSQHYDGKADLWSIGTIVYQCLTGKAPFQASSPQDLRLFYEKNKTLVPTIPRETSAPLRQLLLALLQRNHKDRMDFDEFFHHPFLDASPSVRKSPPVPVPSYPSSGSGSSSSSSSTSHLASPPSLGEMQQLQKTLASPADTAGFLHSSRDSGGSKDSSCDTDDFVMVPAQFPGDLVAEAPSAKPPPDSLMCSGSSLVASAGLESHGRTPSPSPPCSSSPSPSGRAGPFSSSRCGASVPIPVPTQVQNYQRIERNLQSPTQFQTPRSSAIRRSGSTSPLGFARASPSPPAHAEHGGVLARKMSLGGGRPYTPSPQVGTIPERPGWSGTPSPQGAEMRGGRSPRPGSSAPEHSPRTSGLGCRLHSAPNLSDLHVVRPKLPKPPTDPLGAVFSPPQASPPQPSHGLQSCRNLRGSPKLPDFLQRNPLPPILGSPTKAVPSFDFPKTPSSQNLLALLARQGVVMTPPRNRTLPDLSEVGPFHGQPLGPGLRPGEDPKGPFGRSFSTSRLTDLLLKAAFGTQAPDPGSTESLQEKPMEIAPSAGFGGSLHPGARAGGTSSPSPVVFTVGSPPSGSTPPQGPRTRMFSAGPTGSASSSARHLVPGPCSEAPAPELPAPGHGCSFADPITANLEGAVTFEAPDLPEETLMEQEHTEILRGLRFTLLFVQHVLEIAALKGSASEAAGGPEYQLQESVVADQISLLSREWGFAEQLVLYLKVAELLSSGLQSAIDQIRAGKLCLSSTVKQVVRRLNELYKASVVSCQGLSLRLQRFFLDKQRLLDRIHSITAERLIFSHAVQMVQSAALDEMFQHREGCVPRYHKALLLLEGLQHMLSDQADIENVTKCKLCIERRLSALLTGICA

inhibition, inactive:
O=C1Cc2cc(Nc3cc(Nc4ccccn4)c(C(F)(F)F)cn3)ccc2N1 38.2%
FC(F)(F)c1cnc(Nc2ccc(N3CCOCC3)cc2)cc1-n1ncc2ccccc21 2.76%
Cc1cnc(-c2ccc(N3CCOCC3)nc2)nc1NCCN1CCOCC1 2.67%
Cc1ncccc1-c1ncn(-c2ccc(Nc3nccc(-c4cc(F)cc(N5CCOCC5)c4)n3)cc2)n1 5.38%
CNC(=O)c1cc(F)ccc1Nc1cc(Nc2ccc3nc[nH]c3c2)ncc1C(F)(F)F 3.83%
OCC1CCCN1c1nc(NC2CCN(Cc3ccccc3)CC2)c2ncn(Cc3ccc(C(F)(F)F)cc3)c2n1 (configuration not stated) -14.8%
Cc1ccc(-c2ncn(-c3ccc(Nc4ncc(F)c(-c5cccc(N6CCOCC6)c5)n4)cc3)n2)cn1 -16.4%
COc1ccc2c(c1)CC(C(=O)Nc1nc3ccc(-c4cn[nH]c4C)cc3s1)CO2 (configuration not stated) -7.18%
COc1ccc(CCNc2cc(NC3CCN(Cc4ccccc4)CC3)ncn2)cc1 -6.44%
COc1cc(OC)nc(Oc2ccccc2/C=N/N(C)C(N)=S)n1 10.3%
COc1cccc(CN(CCN(C)C)C(=O)c2cn3cc(-c4ccnc(N)n4)ccc3n2)c1 0.96%
COc1ccc(Oc2ncc(-c3ccc(OC)cc3)cn2)cc1 -2.6%
CC(C)n1cnc2c(NCc3cccnc3)nc(Nc3ccc(N4CCOCC4)cc3)nc21 1.97%
CC(=O)c1cccc(-c2nccc(Nc3ccccc3)n2)c1 -2.99%
Cc1nn(C)c(C)c1-c1nc2ccc(C(=O)NCCO)cc2s1 1.9%
CC(=O)Nc1ccc(NC(=O)c2ccc(-c3ccc(C(N)=O)cc3)s2)cc1 -5.71%
O=C(Nc1ccc2[nH]ncc2c1)[C@H]1C[C@@H](O)CN1C(=O)Cc1ccc(Br)cc1 5.77%
CC(C)n1cnc2c(NCc3ccccc3)nc(NC3CCC(O)CC3)nc21 (configuration not stated) 0.05%
CC(C)n1cnc2c(NCCO)nc(Nc3ccc(C(F)(F)F)cc3)nc21 -7.45%
CNC(=O)c1ccccc1Nc1nc(Nc2ccc(-n3cnc(-c4ccc(C)nc4)n3)cc2)ncc1Cl 8.9%
Cc1cc(NCc2cccc(C(F)(F)F)c2)nc(NC2CCC(O)CC2)n1 (configuration not stated) -8.27%
CCCNc1nc(NCc2cccnc2)nc2c1ncn2Cc1ccc(C(F)(F)F)cc1 -9.26%
c1cc(Nc2nc(Nc3ccc(N4CCOCC4)cc3)c3ncn(-c4ccsc4)c3n2)ccn1 19.3%
COc1cc(Nc2cc(-c3nocc3-c3cnn(C)c3)ccn2)ccc1N1CCOCC1 -3.85%
COc1cccc(C(=O)Nc2nc3ccc(-c4ccncc4)cc3s2)c1 14.9%
CC(=O)Nc1ccc(Nc2nc(Nc3ccccn3)ncc2C)cc1 8.71%
CC(=O)Nc1ccc(Nc2ncnc3c2nc(-c2cccc(N)c2)n3C(C)C)cc1 -4.82%
COc1cccc(Nc2nccc(-c3ccc4c(=O)n(C5CC5)c(C)nc4c3)n2)c1 21.2%
CNC(=O)c1ccccc1Nc1cc(Nc2ccc(N3CCOCC3)cc2OC)ncc1F 16.4%
COc1cc2nc(-c3csc4ccccc34)nc(Nc3ccc(Oc4ccccc4)cc3)c2cc1OC -36.4%
Cn1nccc1Nc1cc(Nc2ccc(N3CCOCC3)cc2)ncn1 17.2%
OCCNc1nc(Nc2ccccn2)nc2nc[nH]c12 8.19%
O=C(NCc1cccc(C(F)(F)F)c1)c1cnc(NCCCN2CCCC2=O)s1 -7.22%
O=C1CCCN1CCn1cnc2c(Nc3ccc(N4CCOCC4)cc3)nc(NCc3ccc4c(c3)OCO4)nc21 11.6%
Nc1nc(Nc2cnccn2)cc(NC2CCN(Cc3ccccc3)CC2)n1 -0.08%
COc1cc(CNC(=O)c2cnc3cc(-c4cn[nH]c4)ccn23)cc(OC)c1 -6.5%
Cc1cc(NCc2ccccc2)nc(N2CCN(Cc3ccc4c(c3)OCO4)CC2)n1 -4.09%
O=C(Nc1nc2c(s1)CN(Cc1ccccc1)CC2)c1cc(Cl)ccc1Cl -4.96%
CCCNc1nc(-c2cccc(C(C)=O)c2)nc2c1ncn2-c1ccccc1 -6.8%
C/C(CC(=O)NC1CCCC1)=N\NC(=O)COc1cccc(C)c1 -34.7%
COc1cccc(CNC(=O)Nc2ccc(-c3cn[nH]c3)cc2OC2CCC(O)C2)c1 (configuration not stated) 2.68%
c1ccc(-c2ncn[nH]2)c(Nc2ccnc(Nc3ccc(N4CCOCC4)cc3)c2)c1 24.2%
Nc1nc(NCc2cccnc2)nc2c1ncn2-c1ccsc1 2.79%
CC(=O)c1cccc(-c2nc3c(NCCCN4CCCC4=O)ncnc3n2C(C)C)c1 5.85%
COC(=O)c1ccc(Cn2c(-c3nnc(CC(C)C)o3)cc3ccccc32)o1 -10%
COc1cc(Nc2nc(Nc3cc(OC)c(OC)c(OC)c3)c3[nH]cnc3n2)cc(OC)c1OC 16.2%
COc1ccc(-n2cc(-c3ccccc3[N+](=O)[O-])cn2)cc1 -17.3%
CC[C@H]1OC(=O)[C@H](C)C(=O)[C@H](C)[C@@H](O[C@@H]2O[C@H](C)C[C@H](N(C)C)[C@H]2O)[C@](C)(OC)C[C@@H](C)C(=O)[C@H](C)[C@@H]2N(CCCCn3cnc(-c4cccnc4)c3)C(=O)OC21C (some centres not stated) -2.96%
Cc1nn(C)c(C)c1-c1cccc(C(=O)NCCN(C(C)C)C(C)C)n1 -2.03%
Nc1nc(NCc2ccccc2)cc(NCc2cccnc2)n1 -4.44%
c1cnc2ccc(Nc3nc4ncnc(NCc5nc6ccccc6[nH]5)c4[nH]3)cc2c1 15.5%
Cc1ccc(CNC(=O)c2cn(C)c3c(=O)n(-c4ccccc4)c(=O)[nH]c23)cc1 1.67%
O=C(NCCCN1CCCC1=O)C1CCN(c2ccc(Nc3ccc4ncccc4c3)nn2)CC1 7.45%
COc1ccc(Cl)cc1NC(=O)COc1cccc2c1OC(C)(C)C2 -8.02%
COc1cc(C(=O)N2CCOCC2)ccc1Nc1cc(NCc2cccc(S(C)(=O)=O)c2)c(C(F)(F)F)cn1 -14.6%
Cc1ncn(-c2ccc(Nc3ncc(-c4cnn(C)c4)c(-c4cnn(C)c4)n3)cc2)n1 -7.3%
CC(C)N(CCNC(=O)Cc1cn(-c2ccc(Nc3ccc(N4CCOCC4)cc3)nn2)c2ccccc12)C(C)C 5.92%
COc1ccc(C(N)c2nc3ccc(-c4cn[nH]c4)cc3c(=O)[nH]2)cc1 (configuration not stated) 16%
CN(C)c1cccc(Nc2nc3ccc(C(=O)Nc4ccc(N5CCOCC5)cc4)cc3s2)c1 24.1%
c1ccc(Oc2cc(NC3CC3)ncn2)cc1 4.64%
CCOC(=O)c1cc[n+](CC(=O)c2ccc(NC(=O)c3ccccc3)cc2)cc1 3.76%
O=C(NCc1cccc(NC(=O)C2CC2)c1)Nc1ccc(-c2cn[nH]c2)cc1 6.93%
O=C(NCCCN1CCCC1=O)c1cnc(-c2ccccc2)s1 0.58%
O=C(NC1CC1)c1ccc(-c2nccc(NCc3nc4ccccc4[nH]3)n2)cc1 -2.79%
O=C(Nc1ccc(N2CCOCC2)cc1)c1cnc(Nc2ccc(-n3ccnc3)cc2)s1 17.6%
COc1ccc(CCNc2nc(Nc3ncccn3)nc3c2ncn3CCN2CCCC2=O)cc1 27.6%
O=C(Nc1ccc2[nH]ncc2c1)c1ccnc(OC2CCN(Cc3ccccc3)CC2)c1 -8.14%
COCCn1nnnc1C(c1cc2ccc(C)cc2[nH]c1=O)N1CCc2ccccc21 (configuration not stated) -5.34%
Cn1c(Nc2nc(NCc3cccc(C(F)(F)F)c3)c3ncn(C4CCCCC4)c3n2)nc2ccccc21 8.91%
CC(C)n1c(N2CCOCC2)nc2c(NCc3ccccc3)ncnc21 -2.96%
CNC(=O)c1ccccc1Nc1cc(NC(=O)Cc2ccc(F)c(F)c2)ncc1C(F)(F)F 32.8%
COc1cc(Nc2cc(NC3CC3)ncn2)cc(OC)c1OC -5.2%
O=C1NC(=S)NC(=O)C1=Cc1ccc(-c2ccc([N+](=O)[O-])c(Cl)c2)o1 24.2%
CN(C)c1cc(F)cc(-c2ccnc(Nc3ccc(-n4cnc(N5CCOCC5)n4)cc3)n2)c1 -12.3%
COC(c1ccccc1)(c1ccccc1)C(Oc1nc(C)cc(C)n1)C(=O)O (configuration not stated) 5.25%
Cc1cnc(CNc2cc(-c3ccccc3F)nc(C)n2)nc1 3.69%
Cn1nccc1-c1cc(F)cc(-c2ccnc(Nc3ccc(-n4cnc(N5CCOCC5)n4)cc3)n2)c1 10.3%
CC(C)n1cnc2c(NC3CCN(Cc4ccccc4)CC3)nc(Nc3ccc(N4CCOCC4)cc3)nc21 11.3%
CCN(CC)CCNC(=O)c1cc(S(C)(=O)=O)ccc1OC 13%
N#Cc1cccc(C[C@H](N)c2nc3ccc(-c4ccncc4)cc3[nH]2)c1 7.99%
CNC(=O)c1ccccc1Nc1cc(NC(=O)Cc2ccc([N+](=O)[O-])cc2)ncc1C(F)(F)F 40.8%

inhibition, active:
c1cc2c(cc1CNc1nc(Nc3ccc(N4CCOCC4)cc3)c3ncn(C4CCCCC4)c3n1)OCO2 56.2%
CNC(=O)c1cc(F)ccc1Nc1cc(Nc2ccc3c(c2)CCC(=O)N3)ncc1C(F)(F)F 85.8%
OCCNc1nc(Nc2ccc3ncccc3c2)nc2nc[nH]c12 62.7%
c1ccc(CN2CCC(Nc3nc(Nc4ccc(N5CCOCC5)cc4)c4ncn(C5CCCCC5)c4n3)CC2)cc1 50.8%
CCN(CC)CCNC(=O)c1ccc(Nc2cc(Nc3ccccc3C(=O)NC)c(C(F)(F)F)cn2)nc1 92.4%
CNC(=O)c1ccccc1Nc1cc(NC(=O)C(F)(F)c2ccccc2)ncc1C(F)(F)F 61.2%
CC(C)c1nc2ccc(-c3cn[nH]c3)cc2c(=O)[nH]1 69%
Oc1c(Cl)cc(Cl)c(Cl)c1Cc1c(O)c(Cl)cc(Cl)c1Cl 75.9%
Cn1cc(-c2cc(Nc3ccc(N4CCOCC4)cn3)ncc2Cl)cn1 53.2%
CN1CCN(c2ncn(-c3ccc(Nc4nccc(-c5ccc(NS(C)(=O)=O)cc5)n4)cc3)n2)CC1 63.3%
O=C(c1ccc(Nc2nccc(-c3ccc4c(=O)[nH]c(C5CC5)nc4c3)n2)cc1)N1CCCC1 62.9%
CNC(=O)c1ccccc1Nc1nc(Nc2ccc(N3CCOCC3)cc2OC)ncc1Cl 77.3%
Fc1ccc(CNc2ncc3ccc(-c4cn[nH]c4)cc3c2Cl)cc1 70.6%
COc1cc(N2CCOCC2)ccc1Nc1cc(Nc2ccccc2-n2cccn2)c(C(F)(F)F)cn1 77%
Fc1cnc(Nc2ccc(Cn3ccnc3)cc2)nc1-c1cccc(N2CCOCC2)c1 45.9%
Cc1cnc(Nc2ccc(N3CCOCC3)cc2)nc1Nc1ccccc1-c1ncn[nH]1 70.3%
